Data from PubChem BioAssay (Tox21).
Inconclusive results are not listed. Where a call stands in place of a potency, no number is given. Some compounds were tested as several samples or in several runs, with calls that do not always agree. Activity calls are given as the source filed them. The call rests on the fitted dose curve; in most records, active means well fitted curve in the direction sought with a large enough effect in the repeat runs; inconclusive means weak or mixed curves; inactive means no such curve, though single readings can be large; an effect the other way counts as inactive or inconclusive.

Legend:
[1] = A CellTox Green Cytotoxicity Assay to monitor cytotoxicity in HEK293 cells - 40 hour (AID 1224871); further: nearly all actives have a fitted effect of over 45% in size; further: potency means the concentration at half of the fitted maximal effect
In short: (§1)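 Cytotoxicity was tracked continuously in HEK293 cells by a DNA-binding dye excluded from viable cells. Compounds were transferred in DMSO 5 h after seeding; fluorescence was recorded at intervals up to 40 h.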

[2] = qHTS RealTime-Glo MT Cell Viability Assay in HEK293 cells - 16 hour (AID 1224872); further: nearly all actives have a fitted effect of over 50% in size; further: potency means the concentration at half of the fitted maximal effect
In short: (§2)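 HEK293 cells were seeded at 600 cells/well together with NanoLuc luciferase and cell-permeant prosubstrate, preincubated 5 h at 37 C/5% CO2, then given compound in DMSO by pintool. Luminescence from viable-cell prosubstrate reduction was read repeatedly over 40 h.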

[3] = qHTS RealTime-Glo MT Cell Viability Assay in HepG2 cells - 8 hour (AID 1224873); further: nearly all actives have a fitted effect of over 55% in size
In short: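 HepG2 cells (600/well) mixed with RealTime-Glo MT reagent, settled 5 h at 37 C/5% CO2 before compound addition. Nonlytic NanoLuc luminescence from viable-cell prosubstrate reduction read repeatedly during 40 h treatment at 37 C.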

[4] = qHTS RealTime-Glo MT Cell Viability Assay in HEK293 cells - 40 hour (AID 1224874); details: RealTime-Glo luminescence; max response: stronger effect = lower value; further: nearly all actives have a fitted effect of over 50% in size; further: potency means the concentration at half of the fitted maximal effect
In short: (§3)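 Nonlytic bioluminescent viability monitoring. HEK293 at 600 cells/well with reagent; 5 h settle; compound transfer by pintool; plates held at 37 C and read at set time points.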

[5] = A CellTox Green Cytotoxicity Assay to monitor cytotoxicity in HepG2 cells - 16 hour (AID 1224876); further: nearly all actives have a fitted effect of over 45% in size
In short: (§4)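 Real-time, homogeneous cytotoxicity readout: dead-cell DNA staining by CellTox Green in HepG2 monolayers, fluorescence measured at timed intervals up to 40 h of continuous compound exposure.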

[6] = qHTS RealTime-Glo MT Cell Viability Assay in HepG2 cells - 32 hour (AID 1224877); further: nearly all actives have a fitted effect of over 55% in size
In short: (§5)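 HepG2 cells were seeded at 600 cells/well together with NanoLuc luciferase and a cell-permeant prosubstrate, preincubated 5 h at 37 C/5% CO2, then pin-dosed with compounds in DMSO. Nonlytic luminescence from viable cells was read at each time point.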

[7] = A CellTox Green Cytotoxicity Assay to monitor cytotoxicity in HepG2 cells - 24 hour (AID 1224878); further: nearly all actives have a fitted effect of over 45% in size
In short: as §4

[8] = A CellTox Green Cytotoxicity Assay to monitor cytotoxicity in HepG2 cells - 40 hour (AID 1224879); further: nearly all actives have a fitted effect of over 40% in size
In short: as §4

[9] = qHTS RealTime-Glo MT Cell Viability Assay in HEK293 cells - 0 hour (AID 1224880); further: top concentration of the series differs between compounds; nearly all actives have a fitted effect of over 45% in size
In short: as §3

[10] = A CellTox Green Cytotoxicity Assay to monitor cytotoxicity in HEK293 cells - 32 hour (AID 1224881); further: nearly all actives have a fitted effect of over 40% in size; further: potency means the concentration at half of the fitted maximal effect
In short: as §1

[11] = A CellTox Green Cytotoxicity Assay to monitor cytotoxicity in HepG2 cells - 0 hour (AID 1224882); further: nearly all actives have a fitted effect of over 35% in size
In short: as §4

[12] = A CellTox Green Cytotoxicity Assay to monitor cytotoxicity in HepG2 cells - 32 hour (AID 1224883); further: nearly all actives have a fitted effect of over 50% in size
In short: as §4

[13] = qHTS RealTime-Glo MT Cell Viability Assay in HepG2 cells - 16 hour (AID 1224885); further: nearly all actives have a fitted effect of over 50% in size
In short: as §5

[14] = qHTS RealTime-Glo MT Cell Viability Assay in HEK293 cells - 24 hour (AID 1224886); further: nearly all actives have a fitted effect of over 50% in size; further: potency means the concentration at half of the fitted maximal effect
In short: as §2

[15] = qHTS RealTime-Glo MT Cell Viability Assay in HEK293 cells - 8 hour (AID 1224887); further: nearly all actives have a fitted effect of over 50% in size; further: potency means the concentration at half of the fitted maximal effect
In short: as §3

[16] = qHTS RealTime-Glo MT Cell Viability Assay in HepG2 cells - 0 hour (AID 1224889); further: nearly all actives have a fitted effect of over 50% in size
In short: as §5

[17] = A CellTox Green Cytotoxicity Assay to monitor cytotoxicity in HepG2 cells - 8 hour (AID 1224890); further: nearly all actives have a fitted effect of over 45% in size
In short: as §4

[18] = A CellTox Green Cytotoxicity Assay to monitor cytotoxicity in HEK293 cells - 24 hour (AID 1224875)
In short: as §1

[19] = A CellTox Green Cytotoxicity Assay to monitor cytotoxicity in HEK293 cells - 16 hour (AID 1224888); further: nearly all actives have a fitted effect of over 35% in size
In short: as §1

[20] = A CellTox Green Cytotoxicity Assay to monitor cytotoxicity in HEK293 cells - 8 hour (AID 1224884); further: nearly all actives have a fitted effect of over 35% in size
In short: as §1

CCOP(=S)(OCC)Oc1nc(Cl)c(Cl)cc1Cl
Potency [1]: 34.8 µM (active) and inactive | Potency [2]: 21.9 µM (active) and inactive | Potency [3]: inactive | Potency [4]: 24.6 µM (active) | max response [4]: -11.7% (inactive) | Potency [5]: inactive | Potency [6]: inactive | Potency [7]: inactive | Potency [8]: inactive | Potency [9]: inactive | Potency [10]: 39 µM (active) and inactive | Potency [11]: inactive | Potency [12]: inactive | Potency [13]: inactive | Potency [14]: 21.9 µM (active) and inactive | Potency [15]: 19.5 µM (active) and inactive | Potency [16]: inactive | Potency [17]: inactive

O=C1c2ccccc2C(=O)C1C(=O)C(c1ccccc1)c1ccccc1
Potency [1]: inactive | Potency [2]: inactive | Potency [3]: inactive | max response [4]: 3.22% (inactive) | Potency [18]: inactive | Potency [5]: inactive | Potency [6]: inactive | Potency [7]: inactive | Potency [8]: inactive | Potency [10]: inactive | Potency [11]: inactive | Potency [12]: inactive | Potency [13]: inactive | Potency [14]: inactive | Potency [19]: inactive | Potency [17]: inactive

O=C(O)c1ccccc1C(=O)Nc1cccc2ccccc12
Potency [1]: inactive | Potency [2]: inactive | Potency [3]: inactive | max response [4]: 18.5% (inactive) | Potency [18]: inactive | Potency [5]: inactive | Potency [6]: inactive | Potency [7]: inactive | Potency [8]: inactive | Potency [9]: inactive | Potency [10]: inactive | Potency [11]: inactive | Potency [12]: inactive | Potency [20]: inactive | Potency [13]: inactive | Potency [19]: inactive | Potency [17]: inactive

CCOC(=O)COc1cc(-c2nn(C)c(OC(F)F)c2Cl)c(F)cc1Cl
Potency [1]: inactive | Potency [2]: inactive | Potency [3]: inactive | max response [4]: -5.9% (inactive) | Potency [18]: inactive | Potency [5]: inactive | Potency [7]: inactive | Potency [8]: inactive | Potency [9]: inactive | Potency [10]: inactive | Potency [11]: inactive | Potency [12]: inactive | Potency [20]: inactive | Potency [13]: inactive | Potency [14]: inactive | Potency [15]: inactive | Potency [19]: inactive | Potency [16]: inactive | Potency [17]: inactive

C=COC(C)=O
Potency [1]: inactive | Potency [2]: inactive | Potency [3]: inactive | max response [4]: 2.49% (inactive) | Potency [18]: inactive | Potency [5]: inactive | Potency [6]: inactive | Potency [7]: inactive | Potency [8]: inactive | Potency [9]: inactive | Potency [10]: inactive | Potency [11]: inactive | Potency [12]: inactive | Potency [13]: inactive | Potency [14]: inactive | Potency [15]: inactive | Potency [16]: inactive | Potency [17]: inactive

CCO[C@H]1O[C@@H]2OC3(C)CC[C@H]4[C@H](C)CC[C@@H]([C@H]1C)[C@@]24OO3
Potency [1]: inactive | Potency [2]: inactive | Potency [3]: inactive | max response [4]: -21.5% (inactive) | Potency [18]: inactive | Potency [5]: inactive | Potency [6]: inactive | Potency [7]: inactive | Potency [8]: inactive | Potency [9]: inactive | Potency [10]: inactive | Potency [11]: inactive | Potency [12]: inactive | Potency [20]: inactive | Potency [13]: inactive | Potency [14]: inactive | Potency [19]: inactive | Potency [16]: inactive | Potency [17]: inactive

CC(Cl)Cl
Potency [1]: inactive | Potency [2]: inactive | Potency [3]: inactive | max response [4]: 3.34% (inactive) | Potency [18]: inactive | Potency [5]: inactive | Potency [6]: inactive | Potency [7]: inactive | Potency [8]: inactive | Potency [9]: inactive | Potency [10]: inactive | Potency [11]: inactive | Potency [12]: inactive | Potency [13]: inactive | Potency [14]: inactive | Potency [15]: inactive | Potency [19]: inactive | Potency [16]: inactive | Potency [17]: inactive
